SMILES strings stand for the structures. Screen size: about 320,000 compounds; about 50 (0.02%) were called active. The sample holds actives, similar compounds and a random draw of the others, so the mix is not that of the screen. Unmarked numbers belong to inactive results.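 The calls were made as follows: active = GFP response relative to DMSO above a set limit, near screen average plus 3 SD (cut at about 150% in these data); inconclusive = fewer than 70 cells counted for the yeast strain; inactive = the rest.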

Here are results for 58 molecules from PubChem BioAssay AID2066 (NMMLSC, 2009).

The assay in a line: yeast AGP1-GFP level changes, GLN3 branch – cell-based, multiplex flow cytometry, S. cerevisiae, MLPCN library, primary screen (AID 2066).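 Also: median GFP channel fluorescence of the gated AGP1 strain per well.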 To be noted: 3 h, at 10 µM, hits give high values, GFP as percent of DMSO wells. On the technique in general: Flow cytometry measures light scatter and fluorescence of single cells or particles in a stream.
Turning to `C=CCNC(=S)/N=c1/ccccn1Cc1ccccc1`, the GFP response vs DMSO was 108%.
`Cc1cc(C)nc(N2C(=O)CC(Cc3ccccc3)C2=O)n1` (stereo not drawn): the GFP response vs DMSO is 112%.
Regarding `O=C1[C@@H]2C(c3cccnc3)=NO[C@@H]2C(=O)N1c1ccc(Cl)cc1Cl`, the GFP response vs DMSO is 112%.
As to `CCCCCCCCCCCCC(NC(C)=O)(C(=O)OCC)C(=O)OCC`, the GFP response vs DMSO was 94.5%.
Take `O=[N+]([O-])c1cc(S(=O)(=O)N2CCCC2)ccc1NN=C1CCCC1`: the GFP response vs DMSO is 102%.
As for `CCOc1ccc(N2C(=O)CSC2=NC#N)cc1`, the figure is 88.3%.
For the molecule `CCN1/C(=C\c2ccc3ccccc3[n+]2CC)Sc2cc(C)ccc21`, the GFP response vs DMSO is 189% [may fluoresce green] (active).
Regarding `N/C(=N\OC(=O)CC1CCCCC1)c1ccccc1`, the GFP response vs DMSO is 93.2%.
As for `Cn1c(N)c(C(=O)COC(=O)C23CC4CC(CC(C4)C2)C3)c(=O)n(C)c1=O`, the figure is 103%.
For the molecule `CC1CN(C(=O)c2ccc([N+](=O)[O-])s2)CC(C)O1` (stereo not drawn), the GFP response vs DMSO was 94.7%.
As for `CCOC(=O)C1CCCN(S(=O)(=O)c2ccc(-n3cnnn3)c(C)c2)C1` (stereo not drawn), the figure is 107%; as for `CC(C)N1C(=O)N(c2ccccc2)C(C)(O)CC1(C)C` (stereo not drawn), 99.2%.
As for `NC(=O)C1CC=CCC1C(=O)OCC(Cl)=C(Cl)Cl` (stereo not drawn), the figure is 105%.
As for `Cn1nccc1C(=O)NC1CCCc2c1cnn2-c1ccc(F)cc1F` (stereo not drawn), the figure is 95.7%; as for `CCN(CC)CCCNC(=O)c1c(O)c2cc(F)cc3c2n(c1=O)C(C)CC3` (stereo not drawn), 88.3%; as for `Nc1nc(NCc2ccccc2)n(-c2ccccc2)n1`, 99.9%.
Take `O=C(Nc1cc(S(=O)(=O)N2CCOCC2)ccc1N1CCOCC1)c1c(F)cccc1Cl`: the GFP response vs DMSO is 103%.
On to `Cc1cc(C)c(OCCN2CC(C)OC(C)C2)c(Br)c1` (stereo not drawn), for which the GFP response vs DMSO was 103%.
As for `CS(=O)(=O)Nc1ccccc1C(=O)OCC(=O)NC1CC1`, the figure is 106%; as for `CC1=CC(C)(C)NC(=S)N1NC(=O)c1ccccc1Cl`, 109%; as for `Cc1ccc(C)c(NC(=O)CCC(=O)N/N=C2/CC(=O)CC(C)(C)C2)c1`, 96.2%.
As for `Cc1ccc(S(=O)(=O)NC2CCCCCC2)cc1`, the figure is 103%.
As for `CC1(C)NC(=O)N(CC(=O)N2CCN(S(=O)(=O)c3ccccc3F)CC2)C1=O`, the figure is 95.5%; as for `O=C(Nc1nccs1)c1cc(S(=O)(=O)N2CCOCC2)c(Cl)cc1Cl`, 100%; as for `COc1ccccc1NC(=O)C1=C(C)Nc2nc3ccccc3n2C1c1cccs1` (stereo not drawn), 97.6%.
For `O=C(O)CCCCOn1ccnc1`, the GFP response vs DMSO is 91.2%.
As for `COc1ccccc1OCc1ccc(C(=O)NC(C)c2ccccc2)o1` (stereo not drawn), the figure is 95.8%; as for `Cc1ccc(S(=O)(=O)Nc2ccc3c(c2)C(=O)N([C@H](C)CO)C[C@@H](C)[C@@H](CN(C)C(=O)Nc2cccc4ccccc24)O3)cc1`, 96.4%; as for `Cc1ccc2c(=O)cc(C(=O)NCCc3ccc(S(N)(=O)=O)cc3)oc2c1C`, 93.5%.
As for `Cc1ccc(NC(=O)CSc2nn3c(=O)c(C)nnc3s2)cc1Cl`, the GFP response vs DMSO was 93.9%.
For `N#C/C=C/N1CCN(Cc2ccc3c(c2)OCO3)CC1`, the GFP response vs DMSO is 93%.
As to `C/C=C/c1ccc(OCC(=O)NNC(=O)CN(C)S(=O)(=O)c2ccc(C)cc2)c(OC)c1`, the GFP response vs DMSO is 91.6%.
On to `O=C(Nc1ccc(F)cc1)C1CCCN(S(=O)(=O)c2ccc(-n3cnnn3)cc2)C1` (stereo not drawn), for which the GFP response vs DMSO is 102%.
Regarding `CC(C)Cc1nn2c(=O)cc(O)nc2s1`, the GFP response vs DMSO is 106%.
Regarding `CCCN(CC1CC1)C(=O)COC(=O)c1ccc(C)cc1O`, the GFP response vs DMSO was 99.2%.
For the molecule `Cc1ccc(C)c(C(=O)COC(=O)Cn2[nH]c(=O)c3ccccc3c2=O)c1`, the GFP response vs DMSO is 101%.
Regarding `COc1cc(NC(=O)CCNC(=O)Cn2ccc3ccccc3c2=O)cc(OC)c1OC`, the GFP response vs DMSO was 104%.
Take `O=C(CCc1[nH]c2ccccc2c1Sc1ccccc1)N(CCO)CCO`: the GFP response vs DMSO is 99.2%.
As to `COC(c1ccccc1)(c1ccccc1)C(Oc1nc(C)cc(C)n1)C(=O)O` (stereo not drawn), the GFP response vs DMSO is 98.3%.
As to `CC(C)Cc1nnc(NC(=O)CCNC(=O)c2ccccc2Cl)s1`, the GFP response vs DMSO was 105%.
In the case of `CC1=CC=CN2C1=NC(=O)CC2(C)C(=O)N(CC(=O)NC1CCCC1)c1ccccc1C` (stereo not drawn), the GFP response vs DMSO was 99.9%.
As for `COc1ccc(CCNC2=CC(=O)CC(C)(C)C2)cc1`, the figure is 111%.
As for `CCOc1ccc(S(=O)(=O)N2CCC(C(=O)NCC(=O)Nc3cccc(Cl)c3C)CC2)cc1`, the figure is 93.8%; as for `Cc1nn2cc(-c3ccc(Cl)cc3)cnc2c1Br`, 102%; as for `COc1ccc(/C(C)=N/N2CCOCC2)c(O)c1`, 104%.
As for `Cc1cc(C(F)(F)F)nn1CC(=O)N1CCCC1`, the figure is 97.4%.
Regarding `COc1ccc(-c2cc(C(F)(F)F)nc(S(C)(=O)=O)n2)cc1OC`, the GFP response vs DMSO was 106%.
As for `COCCn1c(SCC(=O)Nc2ccccc2F)nc2c(c1=O)SCC2`, the figure is 96.5%; as for `CCC(C)n1c(-c2cc(OC)c(OC)c(OC)c2)nc2nc3ccccc3nc21` (stereo not drawn), 101%; as for `COC(=O)c1sccc1-n1cccc1C(=O)C(=O)N1CCCCC1`, 92.6%.
With `CC(=O)Nc1ccc(S(=O)(=O)NCC(=O)OCC(=O)c2ccc[nH]2)cc1`, the GFP response vs DMSO was 107%.
As for `O=C(O)c1cccc(S(=O)(=O)N2CC=C(c3ccccc3)CC2)c1`, the figure is 101%.
In the case of `Cc1ccccc1NC(=O)C(C)c1ccc(-c2ccccc2)c(F)c1` (stereo not drawn), the GFP response vs DMSO is 97.8%.
Turning to `COc1cc(C)ccc1OCC(=O)OCC(=O)c1ccc[nH]1`, the GFP response vs DMSO is 100%.
As for `C#CCO[C@@H]1C[C@H](n2cnc3c(=O)[nH]c(NC(=O)C(C)C)nc32)O[C@@H]1CO`, the figure is 87.2%; as for `CC(=O)c1c(C)[nH]c(C(=O)COc2ccc3c(C)cc(=O)oc3c2)c1C`, 110%; as for `CCOC(=O)C1C(=O)NCC1c1ccccc1` (stereo not drawn), 109%.
With `S=c1nc2ccccc2c2nc(-c3cccnc3)[nH]n12`, the GFP response vs DMSO was 102%.
